Resorufin fluor = qHTS Assay for Spectroscopic Profiling in Resorufin Spectral Region | Compound fluorescence, resorufin region 547/598 nm, buffer; hits give high values | max dye-equivalent concentration, M | hit rate 0.04% among 59,000 | AID 588, 2007
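Compounds in 100 mM Tris buffer, pH 8.0, incubated 15 min at room temperature, then read with 547 nm excitation and 598 nm emission filters. Fluorescence was converted to dye-equivalent concentration using an on-plate six-point resorufin standard curve.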
Rhodamine autofl = qHTS Assay for Spectroscopic Profiling in Rhodamine Spectral Region; max dye-equivalent concentration, M; hit rate 0.05% among 59,000; Rhodamine-region fluorescence, 547/598 nm, Tris buffer; hits give high values; in the data active = max dye-equivalent concentration above about 11 nM; inconclusive = between about 1.1 nM and that limit
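A six-point rhodamine series on each plate calibrates the signal. Compounds sit in 100 mM Tris (pH 8.0) for 15 min at ambient temperature before imaging through 547 nm/598 nm filters.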
A488 fluor = qHTS Assay for Spectroscopic Profiling in A488 Spectral Region. compound autofluorescence, A488 spectral region, dye equivalency; Compound Type: qHTS ECL - MLSMR. max dye equivalency, M. hit rate 0.1% among 59,000. AID 591, 2007
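Readout is A488 dye-equivalent concentration, calibrated by a per-plate six-point Alexa 488 series. Compounds in 100 mM Tris buffer pH 8.0 were incubated 15 min at room temperature. Plates were imaged using 480 nm excitation/540 nm emission filters.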
Texas Red fluor = qHTS Assay for Spectroscopic Profiling in Texas Red Spectral Region. Compound fluorescence, Texas Red channel, 547/618 nm; hits give high values. hit rate 0.06% among 59,000. max dye-equivalent concentration, M. AID 587, 2007; in the data active = max dye-equivalent concentration above about 10 nM; inconclusive = between about 1.1 nM and that limit
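Compound fluorescence was read after 15 min at room temperature in 100 mM Tris, pH 8.0, using 547 nm excitation and 618 nm emission across a concentration series. It was expressed as Texas Red dye-equivalent concentration from an on-plate standard curve.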
Fluorescein fluor = qHTS Assay for Spectroscopic Profiling in Fluorescein Spectral Region | Compound autofluorescence, 480/540 nm, fluorescein-equivalent; hits give high values | max fluorescein-equivalent concentration, M | hit rate 0.91% among 59,000; in the data active = max fluorescein-equivalent concentration above about 10 nM; inconclusive = between about 1.1 nM and that limit
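Fluorescein stocks ranging 3 mM down to 300 nM, plus DMSO blanks, were pinned alongside compounds to build a per-plate standard curve. Buffer: 100 mM Tris, pH 8.0. Incubation 15 min, room temperature; filters 480/540 nm.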
A647 autofl = qHTS Assay for Spectroscopic Profiling in A647 Spectral Region; 59,000 tested, under 10 active; Compound fluorescence, A647 channel (570/671 nm), Tris buffer; max dye-equivalent concentration, M;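 note: values scaled relative to a standard on each plate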
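Compounds pinned into 100 mM Tris pH 8.0, 15 min at room temperature, then read with 570 nm excitation/671 nm emission filters. Fluorescence normalized to an on-plate six-point Alexa 647 standard curve, giving dye-equivalent concentration per compound concentration.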
* = called active by the depositor; i = inactive; ? = inconclusive; ! = not confirmed by another sample. Hits are enriched below; roughly 0.96% of the tested compounds scored in any of these assays. Unless noted, the rule behind the calls is not given here.

SMILES | Resorufin fluor | Rhodamine autofl | A488 fluor | Texas Red fluor | Fluorescein fluor | A647 autofl
COCCNC(=O)C(C#N)c1nc2ccccc2nc1N1CCCCCC1 (configuration not stated) | i | i | i | i | ? | 2.7e-08
COC(=O)c1c(=O)n(O)c2ccc(OC)cc2[n+]1[O-] | i | i | ? | i | 3.6e-08M* | 2e-09
Cc1cccc(N=c2oc3cc(O)ccc3cc2C(N)=O)c1 | i | i | i | i | 1.2e-08M* | 1.9e-08
CC(=O)C1(C)OC(N)=C(C#N)C(c2ccccc2)C1(C#N)C#N (configuration not stated) | i | i | i | i | 1.1e-08M* | 3.2e-09
CC(C)C1Cc2c(C#N)c(N)sc(=S)c2CO1 (configuration not stated) | i | i | i | i | 1.3e-08M* | 3.9e-09
CCCCn1c(CN2CCN(C)CC2)nc2ccccc21 | i | i | i | i | i | 1e-09
O=C(NCc1ccco1)c1cccnc1-c1nc2ccccc2s1 | i | i | ? | i | 3.5e-08M* | 2.2e-08
CCCCC#Cc1nc(N)c2ncn([C@@H]3O[C@@H](C(=O)NCC)[C@H](O)[C@@H]3O)c2n1 | i | i | i | i | i | 4.5e-09
CCOC(=O)c1sc(SCC(=O)Nc2ccc(N(C)C)cc2)nc1N | i | i | i | i | i | 1.5e-08
Cn1c(CN2CCCCC2)c(C#N)c2ccccc21 | i | i | i | i | 2.5e-08M* | 1e-09
COc1ccc(C2=CC(c3ccc(Cl)cc3)n3cnnc3N2)cc1OC (configuration not stated) | i | i | ? | i | 3.5e-08M* | 6.2e-08
CCOc1ccc(C2C=C(c3ccc(C)cc3)Nc3nnnn32)cc1 (configuration not stated) | i | i | i | i | ? | 1e-09
COc1cccc2cc(-c3nc(-c4cccs4)cs3)c(=O)oc12 | i | i | i | i | 2.4e-08M* | 1e-09
Cc1cc(C(F)(F)F)c2c(N)c(C(=O)Nc3cc(C)on3)sc2n1 | i | i | i | i | 1.2e-08M* | 1e-08
CN(C)c1ccc(C2C=C(c3ccc(Cl)cc3OC(F)F)Nc3ncnn32)cc1 (configuration not stated) | i | i | i | i | 1.5e-08M* | 1.5e-08
O[C@H]([C@H](O)[C@@H](O)c1nc2ccccc2[nH]1)[C@@H](O)c1nc2ccccc2[nH]1 | i | i | i | i | i | 1.7e-08
C=CCOn1c(=O)c(-c2cc3ccccc3o2)[n+]([O-])c2ccccc21 | i | i | i | i | 1.9e-08M* | 2.2e-08
N#CC(C(=O)NC1CC1)c1nc2ccccc2nc1N1CCCC1 (configuration not stated) | i | i | ? | ? | 1.8e-07M* | 8.2e-09
C=CC[C@@H](C(=O)O)c1ccccc1 | i | i | i | i | ? | 3.7e-08
NS(=O)(=O)c1cc2c(cc1Cl)NCNS2(=O)=O | i | i | i | i | 1.1e-08M*! | 1.5e-08
C=C[C@@H]1CN2CC[C@@H]1C[C@H]2[C@H](O)c1ccnc2ccc(OC)cc12 | i | i | i | i | i | 7e-09
Cc1cc(C)n(C(=O)COc2c(C)cccc2C)n1 | i | i | i | i | ? | 3.9e-08
FC(F)(F)c1nc2ncc(Cl)cc2[nH]1 | i | i | i | i | i | 3.6e-09
CN1CCC2(CC1)C1CN(C)CC=C1C(C#N)=C(N)C2(C#N)C#N (configuration not stated) | i | i | ? | i | 6e-08M* | 2.1e-09
Cn1c(CN2CCOCC2)c(C#N)c2ccccc21 | i | i | i | i | ? | 1e-09
SMILES | Resorufin fluor | Rhodamine autofl | A488 fluor | Texas Red fluor | Fluorescein fluor | A647 autofl
COc1cccc(Cn2c(=O)c(-c3cccc(F)c3)nc3cncnc32)c1 | i | i | i | i | ? | 1.7e-08
COc1cc([C@@H]2[C@H]3CN(C)CC=C3C(C#N)=C(N)C2(C#N)C#N)cc2c1OCO2 | i | i | i | i | 1.1e-08M* | 5.1e-08
C=C[C@H]1CN2CC[C@@H]1C[C@H]2[C@@H](O)c1ccnc2ccc(OC)cc12 | i | i | i | i | ? | 6.1e-08
COc1ccc(CCN(C)CCC[C@@](C#N)(c2cc(OC)c(OC)c(OC)c2)C(C)C)cc1OC | i | i | i | i | ? | 3.7e-08
CCS(=O)(=O)CCSc1nc(C)cc(C)c1C#N | i | i | i | i | i | 1e-09
O=C1CCCc2c1cc(C(=O)Nc1ccc(Cl)cn1)c(=O)n2-c1ccccc1 | i | i | i | i | i | 9.4e-09
COc1cccc2c1C(=N)c1c(O)c3c(c(O)c1C2=O)C[C@](O)(C(C)=O)C[C@@H]3O[C@H]1C[C@H](N)[C@@H](O)[C@H](C)O1 | i | ? | i | 1e-08M* | i | 2e-08
O=S(=O)(Nc1nc2ccccc2[nH]1)c1ccccc1 | i | i | i | i | 2.2e-08M* | 7.5e-09
CCOC(=O)c1n[nH]c2ccccc12 | i | i | i | i | ? | 4e-08
N#C[C@@H]1[C@@H]2C(=O)N(c3ccc4c(c3)OCCO4)C(=O)[C@@H]2C2c3ccccc3C=CN21 (some centres not stated) | ? | ? | i | ? | 1.3e-08M* | 3.9e-08
CC[C@@]1([N+](=O)[O-])C[C@H]2C=C[C@@H]1C2 | i | i | i | i | ? | 5.4e-08
COc1ccccc1NC(=O)c1sc2nc(-c3ccco3)ccc2c1N | i | i | i | i | i | 1e-09
COc1ccc(OC)c(/C=c2\sc3nc(-c4cccs4)nn3c2=O)c1 | i | i | ? | i | 1.8e-07M* | 2.4e-09
CCNc1ncc2nc(-c3cn(C)c4ccccc34)c(=O)n(-c3ccccc3)c2n1 | i | i | i | i | 1.1e-08M* | 5.4e-09
CCOC(=O)C1=C(C)OC(N)=C(C#N)C1c1cc(OC)c2c(c1)OCO2 (configuration not stated) | i | i | i | i | ? | 7.1e-09
Cc1ccc(C2C(C#N)=C(N)SC(N)=C2C#N)cc1 | i | i | i | i | 2.3e-08M* | 4.6e-08
CCOC(=O)C1CCCN(c2nc3ccccc3nc2C(C#N)C(=O)OCC)C1 (configuration not stated) | i | i | i | i | 1.1e-08M* | 3e-09
O=C(c1ccncc1)N1CCC[C@@]2(CCN(C(c3ccccc3)c3ccccc3)C2)C1 | i | i | i | i | i | 1e-09
O=C(NCc1ccc2[nH]c3c(c2c1)CCCC3)N1CCOCC1 | i | i | i | i | 1.5e-08M* | 1e-09
O=c1c(-c2ccc(Cl)cc2)[n+]([O-])c2ccccc2n1O | i | i | i | i | 1.6e-08M* | 1e-09
